Bioassay records from PubChem BioAssay.
HepG2 tox = qHTS for Inhibitors of TGF-b: Cytotox Counterscreen | HepG2 CAGA-GFP viability, ATP luminescence, 18 h | AID 588856, 2011 | 0.76% of 410,000 active | Potency, µM (series often up to 46.1 µM), most hits filed as cytotoxic
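HepG2 CAGA-GFP cells (1000/well, DMEM with 1% FBS) received compound, then TGF-beta at 500 pg/mL final, and were incubated 18 hours at 37 degrees C. Viability was read by CellTiter-Glo luminescence. Media-only wells were set as complete cell-killing and DMSO as no toxicity.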
IL1B secr inh = qHTS for Inhibitors of Inflammasome Signaling: IL-1-beta AlphaLISA Primary Screen; 4.7% of 360,000 active; THP-1 LPS/ATP IL-1B secretion, AlphaLISA, 16 h; hits give low values; activity change, % at 57.5 µM; in the data active = activity change below about -50%; inconclusive = mostly about -30% to -49%
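Secreted IL-1B measured by AlphaLISA bead assay after 16 h compound exposure of THP-1 cells; compounds (final up to 57.5 uM) added 1 h before LPS (250 ng/mL) and ATP (1.25 mM) stimulation; lower signal means less secretion.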
TDP1 cell CPT = qHTS for Inhibitors of human tyrosyl-DNA phosphodiesterase 1 (TDP1): qHTS in cells in presence of CPT. Potency, µM (titrated, usually from 46.2 µM), usual class: inhibitors. AID 686979, 2013. chicken DT40 Tdp1-/-;hTDP1 cells + 20 nM CPT, ATP luminescence, 48 h. 12% of 420,000 active; note: nearly all actives have a fitted effect of over 55% in size
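Chicken DT40 Tdp1-/- cells stably complemented with human TDP1 were seeded at 400 cells/well in medium containing 20 nM camptothecin, exposed to pin-transferred compounds, and grown at 37 °C for at least 48 hr. Viability was read as ATP luminescence.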
DT40 TDP1 no CPT = qHTS for Inhibitors of human tyrosyl-DNA phosphodiesterase 1 (TDP1): qHTS in cells in absence of CPT; 15% of 420,000 active; DT40 Tdp1-/- hTDP1 cells, no CPT, ATP luminescence, 48 h; Potency, µM (top dose mostly 46.2 µM), most hits filed as inhibitors; note: nearly all actives have a fitted effect of over 55% in size
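Chicken DT40 Tdp1-/- cells stably complemented with human TDP1 were seeded at 400 cells/well with DMSO in place of 20 nM camptothecin. After compound pinning, cells grew at least 48 hr at 37 °C; viability read by CellTiter-Glo luminescence.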
TGFb inhibitor = qHTS for Inhibitors of TGF-b. HepG2 CAGA-GFP TGF-b/SMAD3 reporter, GFP fluorescence, 18 h; TGF-beta stimulated, 500 pg/mL final. Potency, µM (doses to about 46.1 µM), most hits filed as inhibitors. 1.2% of 410,000 active. AID 588855, 2011; note: nearly all actives have a fitted effect of over 65% in size
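HEPG2 CAGA-GFP cells (1000/well, DMEM with 1% FBS) were pre-incubated 2 h at 37 degrees C, given compound by pin tool, then stimulated with TGF-beta at 500 pg/mL final for 18 h before per-cell GFP fluorescence imaging.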
TDP1 inh = qHTS Assay for Inhibitors of Tyrosyl-DNA Phosphodiesterase (TDP1); Potency, µM (doses to about 130 µM), most hits filed as inhibitors; 0.28% of 350,000 active; recombinant TDP1, AlphaScreen DNA substrate cleavage; AID 485290, 2010; note: nearly all actives have a fitted effect of over 40% in size
Target sequence (Q9NUW8 whole entry, looked up): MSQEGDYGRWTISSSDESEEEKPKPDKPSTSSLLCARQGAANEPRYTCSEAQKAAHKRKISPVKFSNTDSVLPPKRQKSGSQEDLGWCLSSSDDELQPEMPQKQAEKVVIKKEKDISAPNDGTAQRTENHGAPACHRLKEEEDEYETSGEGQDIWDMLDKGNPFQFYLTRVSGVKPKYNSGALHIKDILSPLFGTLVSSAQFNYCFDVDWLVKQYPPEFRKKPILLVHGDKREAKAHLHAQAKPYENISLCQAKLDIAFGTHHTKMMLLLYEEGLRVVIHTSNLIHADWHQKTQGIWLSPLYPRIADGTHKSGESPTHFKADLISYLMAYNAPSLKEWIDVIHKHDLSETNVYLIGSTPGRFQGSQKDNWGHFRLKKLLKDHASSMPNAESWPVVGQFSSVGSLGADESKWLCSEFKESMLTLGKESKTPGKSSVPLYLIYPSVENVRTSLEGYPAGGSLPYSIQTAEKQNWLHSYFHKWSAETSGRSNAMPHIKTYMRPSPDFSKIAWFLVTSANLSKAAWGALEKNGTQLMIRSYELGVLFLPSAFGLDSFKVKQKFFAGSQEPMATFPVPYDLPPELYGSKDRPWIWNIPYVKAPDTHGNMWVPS
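E. coli-derived human Tdp1, 1 nM final. Cpd preinc 15 min RT; substrate 15 nM final, 5 min RT; AS bead mix 10 ug/ml final, 10 min RT. Signal loss = tyrosine-FITC cleavage. No-enzyme wells = max signal.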
Large screens that a line does not name were inactive. Sampled rows, rich in hits. Any-hit rate of the full collection: about 19%. Unless noted, calls come from the whole dose curve; as a rule, active = well fitted curve in the direction sought with a large enough effect; inconclusive = small, poorly fitted or top-dose-only effect, or another doubt; inactive = no such curve, though single readings can be large; an effect the other way counts as inactive or inconclusive.

CCCCOc1ccc(C(=O)Nc2ccc3c(c2)CCCN3C(=O)c2cccs2)cc1	TDP1 cell CPT 5.8µM, DT40 TDP1 no CPT 5.17µM (no result: IL1B secr inh)
c1ccc(-c2nc(-c3ccccc3)c(Nc3ccc4ccccc4c3)o2)cc1	none (no result: HepG2 tox, IL1B secr inh, TDP1 cell CPT, DT40 TDP1 no CPT, TGFb inhibitor)
CCS(=O)(=O)N1CCN(c2ccc(C(=O)NC3C4CC5CC(C4)CC3C5)cc2[N+](=O)[O-])CC1 (centres undefined)	TDP1 cell CPT 8.2µM, DT40 TDP1 no CPT 8.2µM
C/C=C/Cn1c(SCc2ccc(Cl)cc2)nc2c1c(=O)[nH]c(=O)n2C	TDP1 cell CPT 18µM, DT40 TDP1 no CPT 23µM
COCc1cc(C)nc2sc3c(c12)NC(c1ccccc1C(=O)O)N(c1ccc(OC)cc1)C3=O (centres undefined)	TDP1 cell CPT inconclusive (no result: IL1B secr inh)
N#C/C(=C\c1c(Cl)cccc1Cl)c1nc2ccccc2[nH]1	IL1B secr inh -93.4, TDP1 cell CPT inconclusive
Cc1ccc(CCNC(=O)CCn2c(=O)c3cccn3c3ccc(F)cc32)cc1	TDP1 cell CPT inconclusive, DT40 TDP1 no CPT 18µM, TGFb inhibitor inconclusive
Cc1ccc(NS(=O)(=O)c2cc3c(cc2Cl)NC(=O)C3)cc1C	none (no result: HepG2 tox, IL1B secr inh, TDP1 cell CPT, DT40 TDP1 no CPT, TGFb inhibitor)
CC1(C)Cc2c(sc3nc(-c4cc5ccccc5o4)n(N)c(=O)c23)CO1	TDP1 cell CPT inconclusive, DT40 TDP1 no CPT 21µM
Cc1c(C(=O)Nc2nc3ccccc3[nH]2)oc2ccc(Br)cc12	TDP1 cell CPT inconclusive, DT40 TDP1 no CPT inconclusive
Cc1ccccc1C1CC(=O)Oc2ccc(O)cc21 (centres undefined)	none (no result: HepG2 tox, IL1B secr inh, TDP1 cell CPT, DT40 TDP1 no CPT, TGFb inhibitor)
COc1ccc(-c2nc3cnc(N(C)C)nc3n(C[C@H]3CCCO3)c2=O)cc1	none (no result: HepG2 tox, IL1B secr inh, TGFb inhibitor, TDP1 inh)
O=C1NC[C@H](Cc2ccc(O)cc2)N(C[C@@H]2CCCN2C[C@H](Cc2ccc(O)cc2)N2C[C@H](Cc3ccccc3)N(CC3CCCCC3)C(=O)C2=O)C1=O	none (no result: HepG2 tox, TGFb inhibitor, TDP1 inh)
COc1cccc([C@H]2Oc3ccc(OC)cc3/C(=N\O[C@@H]3O[C@H](COC(C)=O)[C@H](OC(C)=O)[C@H](OC(C)=O)[C@H]3OC(C)=O)[C@@H]2O)c1	none (no result: HepG2 tox, IL1B secr inh, TDP1 cell CPT, DT40 TDP1 no CPT, TGFb inhibitor)
COc1ccc(N(CC(=O)Nc2ccc(Cl)cc2C)S(=O)(=O)c2ccccc2)c(OC)c1	TDP1 cell CPT inconclusive, DT40 TDP1 no CPT 18.4µM (no result: IL1B secr inh)
COc1cccc(OCCSc2nc3ccccc3c(=O)[nH]2)c1	DT40 TDP1 no CPT 21µM
COc1ccc(C(=O)N(Cc2ccco2)Cc2ccco2)c(O)c1	none (no result: HepG2 tox, IL1B secr inh, TDP1 cell CPT, DT40 TDP1 no CPT, TGFb inhibitor)
COc1ccc(OC)c(C(C(=O)NCc2ccco2)N(C(=O)Cn2nnc3ccccc32)C(C)C)c1 (centres undefined)	none
CCOc1ccccc1NS(=O)(=O)c1ccc2c(c1)CC(C)N2C(=O)C1CCC1 (centres undefined)	TDP1 cell CPT 23µM, DT40 TDP1 no CPT 15µM, TGFb inhibitor inconclusive (no result: IL1B secr inh)
COc1cccc(NC(=O)[C@H](CC(C)C)NC(=O)N2CCn3c2nc2ccccc23)c1	TDP1 cell CPT inconclusive, DT40 TDP1 no CPT inconclusive, TGFb inhibitor inconclusive
COc1cc(OC)c2ccc(=O)oc2c1C(CCN1CCCC(C)C1)c1ccc2c(c1)OCO2 (centres undefined)	TDP1 cell CPT 10µM, DT40 TDP1 no CPT 15µM, TGFb inhibitor inconclusive
COC(=O)CC1=NN(c2ccccc2)C(=O)/C1=C\c1ccc(OC)cc1	TDP1 cell CPT 21µM, DT40 TDP1 no CPT inconclusive
CCOc1ccc2c(c1)C(C)=CC(C)(C)N2S(=O)(=O)c1ccc(C)cc1	TDP1 cell CPT inconclusive, DT40 TDP1 no CPT 6.51µM, TGFb inhibitor inconclusive
O=C(CCCn1c(SCc2cccc([N+](=O)[O-])c2)nc2ccccc2c1=O)NCC1CCCO1 (centres undefined)	IL1B secr inh inconclusive, TDP1 cell CPT inconclusive, DT40 TDP1 no CPT 23µM
CCCc1cc(F)c(S(=O)(=O)N2CCN(S(=O)(=O)c3ccc4c(c3)OCCO4)CC2)cc1F	none (no result: HepG2 tox, IL1B secr inh, TDP1 cell CPT, DT40 TDP1 no CPT, TGFb inhibitor)
O=C(COCc1cc(-c2ccco2)on1)Nc1cccc(Cl)c1Cl	TDP1 cell CPT inconclusive (no result: IL1B secr inh)
COc1cc2c(cc1OC)C(C)N(C(=O)c1c(-c3ccccc3)noc1C)CC2 (centres undefined)	TDP1 cell CPT 18µM, DT40 TDP1 no CPT 13µM (no result: TDP1 inh)
COC(=O)CCC(=O)Nc1ccc2oc3c(c2c1)CCCC3	none
CSCCC(NC(=O)c1ccco1)C(=O)NCC(c1ccccc1)N(C)C (centres undefined)	none
O=C(c1ccco1)N1CCN(C(c2ccccc2Cl)c2nnnn2Cc2ccco2)CC1 (centres undefined)	TDP1 cell CPT 16µM, DT40 TDP1 no CPT inconclusive
N#Cc1nc(-c2ccc(COc3ccccc3)o2)oc1N1CCCCC1	TDP1 cell CPT inconclusive, DT40 TDP1 no CPT 23.1µM (no result: IL1B secr inh)
O=C(CSc1nnc(-c2ccccn2)o1)Nc1ccccc1Cl	none (no result: TDP1 inh)
COc1ccc(CCNC(=O)CN(c2cc(C(F)(F)F)ccc2Cl)S(C)(=O)=O)cc1	DT40 TDP1 no CPT inconclusive (no result: IL1B secr inh, TDP1 inh)
CCCN(Cc1cccs1)C(=O)Nc1cc(C)ccc1OC	TDP1 cell CPT inconclusive, DT40 TDP1 no CPT 16µM (no result: IL1B secr inh)
C=CCC[C@@H](Cc1ccc(F)cc1)C(=O)OC[C@H](Cc1c[nH]c2ccccc12)NC(=O)[C@H](CC=C)CC(=O)NCCO	IL1B secr inh -57.2, TDP1 cell CPT inconclusive, DT40 TDP1 no CPT inconclusive, TGFb inhibitor inconclusive
O=C(CCCn1c(=O)c2cccn2c2ccccc21)NCCc1ccc(Cl)cc1	TDP1 cell CPT inconclusive, DT40 TDP1 no CPT inconclusive (no result: IL1B secr inh)
Cc1ccc2ccc(C(Nc3ccccc3)c3ccccc3)c(O)c2n1 (centres undefined)	TDP1 cell CPT 10.3µM, DT40 TDP1 no CPT 6.51µM (no result: HepG2 tox, TGFb inhibitor, TDP1 inh)
Cc1ccc(/C=C(\C#N)c2nc3ccccc3[nH]2)s1	none
